This note sets out measurements from the supplement of paper PMC3334620.

Whole data set: some 33,000 sequences, median “E-score (-0.5 to 0.5)” near -0.036, cut for the highest 2% near 0.37. The sample holds the highest values, similar sequences and a random draw of the others, so the mix is not that of the screen.

The target in this test is T1, Yer064c (UniProt P40041).
T1 sequence: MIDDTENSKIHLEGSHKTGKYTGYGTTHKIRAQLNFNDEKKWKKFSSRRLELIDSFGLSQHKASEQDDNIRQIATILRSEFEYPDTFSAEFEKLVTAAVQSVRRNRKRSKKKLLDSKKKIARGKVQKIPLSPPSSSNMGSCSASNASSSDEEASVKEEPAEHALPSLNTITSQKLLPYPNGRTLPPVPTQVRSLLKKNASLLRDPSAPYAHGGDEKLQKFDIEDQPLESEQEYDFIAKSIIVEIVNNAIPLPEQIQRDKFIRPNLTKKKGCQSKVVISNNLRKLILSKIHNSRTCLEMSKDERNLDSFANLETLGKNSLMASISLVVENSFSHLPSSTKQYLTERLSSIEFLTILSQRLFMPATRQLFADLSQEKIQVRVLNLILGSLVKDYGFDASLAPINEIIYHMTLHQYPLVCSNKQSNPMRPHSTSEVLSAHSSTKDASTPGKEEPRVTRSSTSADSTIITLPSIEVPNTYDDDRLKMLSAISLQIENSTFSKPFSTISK
The test can be described thus: PBM E-score (8-mer binding enrichment) (E-score (-0.5 to 0.5)); higher = stronger / more preferred TF binding. The conditions noted are these: protein concentration: 200 nM; construct: GST-full length. The method in brief: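 Full-length yeast transcription factors or their DNA-binding domains, GST-tagged and expressed with PURExpress, were applied at about 100-200 nM to universal all-10-mer Agilent arrays. These arrays had been made double-stranded by primer extension on fresh or once-stripped slides. Detection used fluorescent anti-GST, normalisation used masliner, and E-scores for ungapped eight-base words pooled with reverse complements came from the Universal PBM Analysis Suite.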
On to AGAAACAG, for which the “PBM E-score” value was found to be -0.164. For the sequence ACTGCGAC, the “PBM E-score” value amounted to 0.228.

With AATCACAG, the “PBM E-score” value is 0.359. Consider CGTGATTC, for which the “PBM E-score” value was found to be 0.418. In the case of GAGGCGGA, the “PBM E-score” value was -0.0783.

With AGACTAAT, the “PBM E-score” value came out at 0.389. For CGAGACTC the value was 0.369. AGGCCGCA: the “PBM E-score” value was -0.226. On to ATAGTCGG, for which the “PBM E-score” value is 0.256. For TATGAATA the value was 0.0885. In the case of GAGTACTC, the “PBM E-score” value amounted to 0.381. For AGGACTAG the value was 0.275.

Turning to CTTCATGC, the “PBM E-score” value was -0.12. Turning to CCTAAGTC, the “PBM E-score” value turned out to be 0.276. As for CTGTAGTC, the figure is 0.416; as for GGTAGTGA, 0.0671. As for ACGGCCTG, the figure is -0.12; as for AGACTTAA, 0.195. Consider CCTGACAC, for which the “PBM E-score” value is 0.023. TGACTGCA: the “PBM E-score” value worked out at 0.404. As for GTCCTCGA, the “PBM E-score” value turned out to be 0.197. As for GATCACAC, the “PBM E-score” value came out at 0.178. Take GATGCTCC: the “PBM E-score” value is -0.345. On to CCTTCAGC, for which the “PBM E-score” value is -0.126. For ACCACTCT, the “PBM E-score” value was found to be -0.0617. In the case of GACAGTCA, the “PBM E-score” value is 0.409.

AGGTGACG: the “PBM E-score” value is -0.188. On to CAGAGTCA, for which the “PBM E-score” value is 0.469.

Consider CGACTATA, for which the “PBM E-score” value was found to be 0.374.

For the sequence ACTACTCT, the “PBM E-score” value was 0.239.

Regarding ATAGAGTG, the “PBM E-score” value is 0.00994. For CCAAGTCA the value was 0.317.

Consider AGTTGCCA, for which the “PBM E-score” value is -0.223. As to AAGGACTT, the “PBM E-score” value stood at 0.0394. For AACTATAA the value was 0.0773; for ATGCCAAG, -0.0388. AACTCAGA: the “PBM E-score” value is 0.164.

Regarding CTTTAGTC, the “PBM E-score” value was 0.416. On to GCTCATCC, for which the “PBM E-score” value stood at -0.0652. For the sequence AATGGCAC, the “PBM E-score” value is -0.231. Turning to CATCACTA, the “PBM E-score” value worked out at 0.0474. For GGAATCAA the value was 0.257; for AGAGTACA, 0.171; for AGGATCGG, -0.209. On to GGCGCGAA, for which the “PBM E-score” value is -0.0884.

Turning to AAGAATAG, the “PBM E-score” value is 0.0215.

On to TAGTCAAA, for which the “PBM E-score” value worked out at 0.417. As for CCGACTCC, the figure is 0.339; as for AGTAGTCA, 0.478.

Take GCTAATTA: the “PBM E-score” value stood at 0.0849. On to CATTAGGA, for which the “PBM E-score” value amounted to 0.0671. Take TCGAATAA: the “PBM E-score” value is -0.00971. As for CATCATGA, the figure is 0.294; as for GTCCGCAA, 0.00032; as for CTAGGTAC, 0.0158. For ACTAGTCC the value was 0.164; for ATGAGTCC, 0.442. For ATATAGTC the value was 0.403; for ATAATCAC, 0.385. Take AGAATCGC: the “PBM E-score” value came out at 0.127. As for CCGAGTCC, the “PBM E-score” value was 0.195. With GCCTATCC, the “PBM E-score” value was -0.207. As for GACGTCGA, the figure is -0.14; as for CGGATTAA, 0.208; as for GCCACTCC, -0.128. As for CGAAGTCG, the figure is 0.286; as for ATGACTTA, 0.475. On to ATTCTCTA, for which the “PBM E-score” value is 0.0286.

As to CCTAATTA, the “PBM E-score” value amounted to -0.151. In the case of ATTCATGG, the “PBM E-score” value was 0.224.

For AACTGTTA, the “PBM E-score” value amounted to 0.0274.

In the case of ATTCACTC, the “PBM E-score” value worked out at 0.0742.

Consider GGTGACCA, for which the “PBM E-score” value is 0.0718. As for GATAGTAA, the “PBM E-score” value was 0.149. As to CCCATGCC, the “PBM E-score” value was -0.231. As for AGTGATTC, the “PBM E-score” value was 0.405. As for ATGATTTG, the “PBM E-score” value is 0.299. In the case of AGACTACT, the “PBM E-score” value is 0.376. On to AGTCACCC, for which the “PBM E-score” value came to 0.479. Take CAGACTAC: the “PBM E-score” value worked out at 0.215.

AATCATTA: the “PBM E-score” value is 0.397.

Turning to CCCGCATA, the “PBM E-score” value is -0.019. On to GTCGACTA, for which the “PBM E-score” value stood at 0.335.

On to ACGCACGG, for which the “PBM E-score” value was determined as -0.192.

On to CTTGACGC, for which the “PBM E-score” value came to -0.268.

For GCATATGA, the “PBM E-score” value was found to be 0.14. GTGATTAA: the “PBM E-score” value is 0.452. As to AGCGCTGA, the “PBM E-score” value was 0.0781. Turning to AGATTTAA, the “PBM E-score” value amounted to 0.2. Regarding ATTACTCG, the “PBM E-score” value was 0.202. As for TACTCTAA, the figure is -0.042; as for AATGCTCA, 0.0674.

On to CACTAACC, for which the “PBM E-score” value was -0.153.

Take GAGTCTCA: the “PBM E-score” value turned out to be 0.411. For AAGTAGTC, the “PBM E-score” value is 0.415. For ATGCCGTA, the “PBM E-score” value was -0.0237. For AGCATTAA, the “PBM E-score” value stood at 0.0916. For the sequence GAAAATAA, the “PBM E-score” value was 0.133. As for CTGATTAA, the figure is 0.405; as for GAATGCCA, -0.127.

Consider CGGCCGGC, for which the “PBM E-score” value is -0.134. Turning to ATGGAGTA, the “PBM E-score” value came out at 0.182. Take GGCACTTA: the “PBM E-score” value worked out at -0.212. CCCCCCAA: the “PBM E-score” value came out at -0.315. For ACAACGGT the value was -0.116; for AGCCATGG, 0.268.

On to GGAGTCTA, for which the “PBM E-score” value is 0.172. Consider CGACTCTA, for which the “PBM E-score” value is 0.343. Take TACTCCGA: the “PBM E-score” value was 0.0904. As for ACGTAGTC, the “PBM E-score” value is 0.39. In the case of GAGCACGC, the “PBM E-score” value is -0.163.

For the sequence CCATCGGA, the “PBM E-score” value was -0.00521. In the case of CGAGTCCC, the “PBM E-score” value came to 0.24. In the case of AACACACC, the “PBM E-score” value is 0.0884.
